Results filed as inconclusive are left out. Where a call stands in place of a potency, no number is given. Active and inactive are the calls of the source. Calls come from the whole dose curve.
Experiment: qHTS for Inhibitors of Cell Surface uPA Generation: Wild-type Protective Antigen (WT-PrAg) Counterscreen for Cherry-picked Compounds
Potency is the fitted concentration of half-maximal effect.

Row | Compound | Potency
1 | CCOC(=O)Cn1c(=O)cc(C)c2cccc(C)c21 | inactive
2 | CC1(C)Oc2ccc3ccc(=O)oc3c2[C@@H](O)[C@H]1O | inactive
3 | Cc1cc(=O)[nH]c2c(C)cc(S(=O)(=O)Nc3ccc(O)cc3)cc12 | inactive
4 | CCC(C)C1NC(=O)C2CCCN2C(=O)C(CC(C)C)OC(=O)CCNC(=O)C(C)N(C)C(=O)C(C(C)C)N(C)C1=O (stereo not drawn) | 3.69 µM (active)
5 | CC(Sc1nnc2ccccn12)C(=O)NCc1ccc2c(c1)OCO2 (stereo not drawn) | inactive
6 | COc1cccc(CN(C)C(=O)c2cc(S(=O)(=O)N3CCCC3)ccc2C)c1OC | inactive
7 | Cc1ccccc1-c1nnc(SCC(=O)NCC2CCCO2)o1 (stereo not drawn) | inactive
8 | CCOC(=O)C1(CC2CCCCO2)CCN(Cc2nccn2-c2cccc(C)c2)CC1 (stereo not drawn) | inactive
9 | O=C(Nc1cccc(C2=NCCN2)c1)Nc1cccc(C2=NCCN2)c1 | inactive
10 | c1cncc(C2CCCCN2)c1 (stereo not drawn) | inactive
11 | CN(CC(=O)N(C)CC(=O)Nc1c(Cl)cccc1Cl)Cc1ccccc1F | inactive
12 | Cc1ccc(N2C(=O)CC(N3CCN/C3=C3\CC/C(=C\c4ccccc4)C3=O)C2=O)cc1 (stereo not drawn) | inactive
13 | COc1ccc2[nH]cc(S(=O)(=O)c3ccc(C(C)C)cc3)c(=O)c2c1 | inactive
14 | O=C(O)CC1(CC(=O)NCc2ccc(Cl)cc2)CCCCC1 | inactive
15 | CCCCn1c(SCC(=O)Nc2cc(C(F)(F)F)ccc2Cl)nnc1C(CC)N(C)C (stereo not drawn) | 58.5 µM (active)
16 | COc1ccc(NC(=O)/C(N=Nc2cc(S(=O)(=O)Nc3ccc(OC)cc3)ccc2OC)=C(\C)O)cc1 | inactive
17 | COCC(=O)N1CCC(n2nccc2NC(=O)c2ccccc2OC)CC1 | inactive
18 | CCN(CC)CC(=O)Nc1sc2c(c1C(=O)c1ccccc1OC)CCC2 | 9.27 µM (active)
19 | Cc1cc(C)c(S(=O)(=O)N2CCCOC2CNC(=O)C(=O)NCc2cccs2)c(C)c1 (stereo not drawn) | inactive
20 | CC1CC(=O)Nc2ccccc2N1C(=O)Cn1cnc2ccc(Br)cc2c1=O (stereo not drawn) | inactive
21 | COc1ccc(CNC(=O)C2CCC(CNS(=O)(=O)c3ccc(C)cc3)CC2)cc1 (stereo not drawn) | inactive
22 | Cc1[nH]c2ccccc2c1C(=O)C(C)OC(=O)c1ccccc1NCCO (stereo not drawn) | inactive

Row | Compound | Potency
23 | Cc1oc(-c2ccccc2F)nc1CS(=O)(=O)CC(=O)NC1CCCC(C)C1C (stereo not drawn) | inactive
24 | Cc1cc(=O)n2nc(N3CCCC(C(=O)NCc4ccc(Cl)cc4)C3)sc2n1 (stereo not drawn) | inactive
25 | Cc1cc(C)cc(NC(=O)COC(=O)CCn2c(C)csc2=O)c1 | inactive
26 | COc1ccc(C2=Nc3ccccc3C2(O)CCN2C(=O)c3ccccc3C2=O)cc1 (stereo not drawn) | inactive
27 | CCCOc1ccc(S(=O)(=O)NNC(=O)c2cc3ccccc3o2)cc1 | inactive
28 | CNC(=S)N1C2CCCC1CC(NC(=O)c1ccc(F)cc1)C2 (stereo not drawn) | inactive
29 | COC(=O)C1=CN(Cc2ccc(F)cc2)C=C(C(=O)OC)C1c1ccc(O)c(OC)c1 | inactive
30 | CCOC(=O)Oc1c(OC)cc(C(=O)O[C@@H]2C[C@@H]3CN4CCc5c([nH]c6cc(OC)ccc56)[C@H]4C[C@@H]3[C@H](C(=O)OC)[C@H]2OC)cc1OC | inactive
31 | COc1cc(C(=O)N/N=C(\Cc2ncc[nH]2)c2ccccc2)cc(OC)c1OC | inactive
32 | CCOC(=O)[C@H]1[C@H]2COc3ccc(Br)cc3[C@@H]2N2C(=O)c3c(C)cc(C)cc3NC(=O)[C@@]12C | inactive
33 | CSCC[C@H](NC(=O)[C@H](Cc1ccccc1)n1c(=O)[nH]c2ccccc2c1=O)C(=O)N1CCC[C@H]1C(=O)O | inactive
34 | CN(C)S(=O)(=O)c1ccc(NC(=O)COC(=O)CC2CC3CCC2C3)cc1 (stereo not drawn) | inactive
35 | C[C@H]1CN([C@@H](C)CO)C(=O)c2cc(NS(=O)(=O)c3ccc(Cl)cc3)ccc2O[C@@H]1CN(C)CC1CCCCC1 | inactive
36 | CC1C2=C(CC(C)(C)CC2=O)NC2=C1C(=O)CC(C)(C)C2 | inactive
37 | COc1ccc(S(=O)(=O)N2CCOCC2)cc1NC(=O)CN1C(=O)NC2(CCCC2)C1=O | inactive
38 | Cc1ccc(NC(=O)CSc2nncn2N)cc1C | inactive
39 | CCn1nc(C)c(CNC(=O)C2CCC(=O)N(CCc3ccc(OC)cc3)C2)c1C (stereo not drawn) | inactive
40 | O=C(Nc1c(C(=O)O)oc2ccc(Br)cc12)c1ccccc1 | inactive
41 | COc1ccc(NC(=O)c2nn(C)c3c2CS(=O)(=O)c2ccccc2-3)cc1 | inactive
42 | COc1cc(CNCCc2ccccc2)cc(Br)c1OCC(=O)Nc1ccccc1C | inactive
43 | O=C(CSc1nnnn1-c1cccc(F)c1)Nc1nc2ccccc2s1 | inactive

— PubChem BioAssay AID720518 (National Center for Advancing Translational Sciences (NCATS), 2013)
